High-throughput results as filed in PubChem BioAssay.
The list is not random: actives were taken first. Their share in the collection is about 1.3%.
Sa ugtP lethal – compounds lethal to S. aureus RN4220 ugtP deletion mutant; OD600 growth, 16 h; growth inhibition, % (no concentration beside the values); 0.54% of 330,000 active; in the data active = growth inhibition above about 68%;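 also: plate controls were untreated wells for no effect and antibiotic for full effect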
Sa RN4220 lethal – kills Staphylococcus aureus RN4220; S. aureus RN4220 growth, OD600, 16 h; inhibition, % (no concentration beside the values); 0.33% of 330,000 active; AID 1259311; in the data active = inhibition above about 85%;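 also: plate controls were untreated cells for no effect and reference antibiotic for full effect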
BJeLR viability – BJeLR cell viability loss. BJeLR (HRASV12) viability, CellTiter-Glo ATP luminescence, 48 h. inhibition, % (test concentration not listed). 0.17% of 300,000 active. AID 1554; in the data active = inhibition above about 50%
PfHsp40 yeast – rescue of PfHsp40-mediated yeast toxicity | growth rescue, % at 12.5 µM | AID 504582 | 0.68% of 340,000 active | S. cerevisiae expressing PfHsp40, growth rescue, ATP luminescence; in the data active = growth rescue above about 28%, passing the limit was not always enough;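 also: yeast W303a lacking pdr1 and pdr3 grown in galactose medium; growth measured after three days at 30 °C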
3CLpro inhibitor – SARS-CoV 3CLpro protease inhibition; P0C6X7; recombinant SARS-CoV 3CLpro, quenched FRET peptide cleavage; inhibition, % at 6 µM; 0.14% of 290,000 active; AID 1706; in the data active = inhibition above about 12%
An asterisk follows results filed as active; · = no result given; + = active, no number.

SMILES	Sa ugtP lethal	Sa RN4220 lethal	BJeLR viability	PfHsp40 yeast	3CLpro inhibitor
Cc1ccc(N2C(=O)SC(Cc3ccccc3)C2=O)cc1 (stereo unspecified)	15	5	22	3	3
CCN1/C(=C2\SC(=S)N(Cc3ccccc3)C2=O)Sc2ccccc21	-7	-3	-13	-1	0
COc1ccc2c(n1)Sc1nc3ccccc3nc1N2	8	0	0	336*	-4
COc1ccc(N(C)S(=O)(=O)c2ccc(Cl)c(C(=O)NNC(=O)c3ccccc3O)c2)cc1	-5	13	·	248*	·
Cc1cccc(-c2nnc(NC(=O)c3ccc(Cl)cc3)o2)c1	95*	99*	0	0	0
COc1cc(C(=O)Nc2nc(-c3cccs3)cs2)cc(OC)c1OC	35	3	-12	41*	3
Fc1cccc(Cc2noc(CN3CCCCC3c3ccccn3)n2)c1 (stereo unspecified)	7	2	1	0	7
CC1(C)Cc2c(C#N)c(SCCOc3ccccc3)nc(N3CCOCC3)c2CO1	4	-1	-8	3	3
O=C(c1c(O)c2ccccc2oc1=O)C1CCCCC1	22	48	-7	0	-1
Cn1c(O)c(C=NNC(=O)c2cc3ccccc3cc2O)c2ccccc21	93*	31	·	·	·
Cc1ccc(C2=CC(c3ccc(C)cc3)n3ncnc3N2)cc1 (stereo unspecified)	5	4	5	69*	·
Cc1ccc(C)c(Sc2ccc(NC(=O)CCN3C(=O)NC4(CCCC4)C3=O)cc2)c1	-9	-13	·	31*	·
O=C(c1cccc2c1-c1ccccc1/C2=N/O)N1CCCCC1	·	·	5	2	2
CC(O)C1CCC2C3CCC4=CC(=O)CC[C@]4(C)C3CC[C@]12C (stereo partly specified)	3	12	·	·	·
CCCCn1c(=O)c(C(=O)Nc2ccccn2)c(O)c2ccccc21	-9	5	13	0	-1
CCOc1ccc(NCc2cc3c(C(C)(C)C)nn(-c4ccccc4)c3[nH]c2=O)cc1	23	-6	-3	43*	6
Cc1nn(Cc2nnc(SCC(=O)Nc3cccc(C(F)(F)F)c3)n2C)c(C)c1[N+](=O)[O-]	1	2	5	0	5
CCC(=O)N1CCN(c2ccc(Cl)cc2NC(=O)c2cccc([N+](=O)[O-])c2)CC1	0	0	14	1	2
O=[N+]([O-])c1ccc(-c2nn(-c3ccccc3)cc2C=Nn2c(-c3cccs3)n[nH]c2=S)cc1	-9	3	·	·	·
CCCCCCn1c(=O)c(C(=O)Nc2nc(CC(=O)OCC)cs2)c(O)c2ccccc21	21	43	-9	-1	2
O=C(C1COc2ccccc2O1)N1CCN(c2ccccc2Cl)CC1 (stereo unspecified)	-2	1	-1	35*	-1
CCC1CCCCN1S(=O)(=O)c1ccc(C(=O)Nc2nnc(C3CC3)o2)cc1 (stereo unspecified)	50	62	9	4	-6
Cc1nc(Nc2ccc(Cl)cc2Cl)sc1C(=O)Nc1ccccc1	-28	8	10	22	8
Oc1ccc(N=Nc2ccc3ccccc3c2)cc1	99*	99*	7	72*	6
N#Cc1ccc(COc2cccnc2[N+](=O)[O-])cc1	10	1	-7	1	1
SMILES	Sa ugtP lethal	Sa RN4220 lethal	BJeLR viability	PfHsp40 yeast	3CLpro inhibitor
Cc1ccc(NC(=O)NNC(=O)c2cc3ccccc3cc2O)cc1	1	5	1	70*	2
CC(=O)Nc1ccc(NC(=S)NC(=O)/C=C/c2ccco2)cc1	86*	4	-17	1	-5
Cc1c(Cl)cccc1NS(=O)(=O)c1ccc2c(c1)C1C=CCC1C(c1ccc(C(=O)O)cc1)N2 (stereo unspecified)	37	42	·	35*	3
O=C(O)c1cc(NN=Cc2cccnc2)ccc1Cl	13	1	·	·	·
Cc1ccc(S(=O)(=O)N2CCN(c3ncnc4scc(-c5ccc(F)cc5)c34)CC2)cc1	99*	98*	-4	2	·
CCSc1nnc(SCC(=O)N2CCN(C(=O)c3ccco3)CC2)s1	-3	-8	14	0	-2
Cc1ccc(S(=O)(=O)N(C)CC(=O)Nc2cccc(C)n2)cc1	-1	3	-4	0	4
O=C(CSc1nccc(-c2cccs2)n1)Nc1ccc(F)c(Cl)c1	89*	83	-11	0	6
O=C(NC(Cc1ccccc1)C(=O)CCl)OCc1ccccc1 (stereo unspecified)	100*	101*	·	·	·
CC(=CC(=O)OCCCCCCCCC(=O)O)CC1OCC(CC2OC2C(C)C(C)O)C(O)C1O (stereo unspecified)	100*	100*	·	·	·
CCN1C(=Cc2ccc3ccccc3[n+]2CC)Sc2cc(C)ccc21	100*	101*	·	·	·
COc1ccccc1CCC(=O)Nc1cc(S(=O)(=O)N2CCOCC2)ccc1N1CCCC1	2	-3	4	1	·
COc1ccc(S(=O)(=O)n2cnc3cc(C)c(C)cc32)cc1C	-1	4	2	0	4
Cc1ccc(/C=C/C(=O)c2ccccc(=O)c2O)c(C)c1	-2	19	16	183*	5
CCOc1ccc(N(Cc2nnc3n2CCCCC3)C(=O)Nc2cccc(C)c2)cc1	1	3	-9	0	1
Nc1ncnc2c1ncn2[C@@H]1O[C@H](CNC(=O)[C@@H](N)C2CCCCC2)[C@@H](O)[C@H]1O	2	1	·	73*	·
Oc1ccc(CN2CCCc3ccccc32)c2cccnc12	1	-4	-4	38*	9
COc1ccc(N2CCN(C(=O)C3CCCN(S(=O)(=O)c4ccc(C)cc4)C3)CC2)cc1 (stereo unspecified)	2	2	-1	0	5
Cc1ccccc1-c1noc(-c2ccc(O)cc2)n1	2	1	15	129*	5
COc1cccc(CNC(=O)C2CCN(S(=O)(=O)c3ccc4c(c3)NC(=O)CO4)CC2)c1	-3	0	-3	0	-2
CCOC(=O)C(CC)/C(C)=N\NC(=O)c1ccccc1O (stereo unspecified)	·	·	-6	110*	-1
COC(=O)c1ccc2c(=O)n(-c3ccccc3F)c(=S)[nH]c2c1	+	88	5	-1	6
CCCCCCNC(=O)CCNC(=O)c1cc(OC)c(OC)c(OC)c1	0	2	-10	-1	-1
Cc1ccc(-c2csc(-c3c[nH]c4ccccc34)n2)c(C)c1	95*	-7	3	0	-10
c1ccc(CCc2ccc3n2Cc2cnnn2-c2ccccc2-3)cc1	·	·	·	2	·
SMILES	Sa ugtP lethal	Sa RN4220 lethal	BJeLR viability	PfHsp40 yeast	3CLpro inhibitor
O=[N+]([O-])c1c(Nc2ccc(O)cc2)cc(Cl)c2nonc12	99*	100*	52*	-3	4
COc1cccc(CNC(=O)Cc2ccc(-c3ccccc3)cc2)c1	·	·	8	3	1
CC(C)C1OC2c3cccc4cccc(c34)C2N1c1ccccc1 (stereo unspecified)	90*	-3	2	-2	-3
Cc1occc1C(=O)N/N=C/c1ccc(OCc2ccccc2)cc1	·	·	-2	0	-1
Cc1ccc(C(=O)O)cc1NC(=S)NC(=O)Cc1ccccc1	10	4	21	-1	8
COCCCNC(=O)c1ccc(S(=O)(=O)c2ccc(C)cc2)c(NC(C)=O)c1	2	-3	-3	91*	-1
O=C(OCC(=O)c1c[nH]c2ccccc12)c1ccc([N+](=O)[O-])s1	101*	85	-5	-5	3
O=C(NC(Cc1c[nH]c2ccccc12)C(=O)O)C(=Cc1ccco1)NC(=O)c1ccccc1 (stereo unspecified)	6	7	·	·	·
O=C(CCC1CCCC1)Nc1ccc(C(=O)NCc2cccnc2)cc1	7	1	89*	0	4
Cc1cc(C)c(OC2(c3ccccc3)OC(=O)c3ccccc32)c(C)c1 (stereo unspecified)	85*	-3	-2	-1	-1
CC1CCC/C(=C\Nc2ccc3c(c2)OCO3)C1=O (stereo unspecified)	-12	-2	-3	0	-1
